# Records with an inconclusive call do not appear. Active and inactive are the calls of the source. How the source made its calls: active means hit-call score of the fitted dose curve at least 0.9, where 1 is the maximum; inconclusive means response in the unintended direction; inactive means score below 0.9.
# Legend:
# [1] = TOX21_p53_BLA_p2_viability: Viability Assessment in the Tox21 HCT-116 p53 Agonism Beta-lactamase Assay, Phase 2 (AID 2283591);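 further: compound exposure lasted 16 h at 37 °C; actives lower the ATP signal meaning cytotoxicity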
# How it was run: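 HCT116 p53-bla cells, 4000/well, dosed after 5 h plating (217-fold dilution of DMSO stocks) and incubated 16 h at 37C. Viability taken as cellular ATP by CellTiter-Glo luminescence after 30 min RT; signal loss marks cytotoxicity.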
# [2] = biological target: Cellular tumor antigen p53 (Homo sapiens) (UniProt P04637); test: TOX21_p53_BLA_p2_ratio: Tox21 HCT-116 p53 Agonism Beta-lactamase Assay, Ratio, Phase 2 (AID 2283592)
# How it was run: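 Gain-of-signal p53 agonism was scored from the beta-lactamase FRET ratio (460/530 nm, 405 nm excitation) in HCT116 cells treated 16 h at 37C, 5% CO2, with DMSO serving as negative control and baseline.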
# [3] = biological target: Cellular tumor antigen p53 (Homo sapiens) (UniProt P04637); test: TOX21_p53_BLA_p3_ratio: Tox21 HCT-116 p53 Agonism Beta-lactamase Assay, Ratio, Phase 3 (AID 2283596)
# How it was run: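 HCT116 p53-bla cells (4000/well) given compound in DMSO (217-fold dilution) after 5 h, incubated 16 h at 37C. CCF4-AM substrate 2 h at room temperature; 460/530 nm emission ratio, gain fitted against DMSO.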
# [4] = TOX21_p53_BLA_p4_viability: Viability Assessment in the Tox21 HCT-116 p53 Agonism Beta-lactamase Assay, Phase 4 (AID 2283597);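 further: hits lower the luminescence signal meaning cytotoxicity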
# How it was run: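 Following a 16 h exposure at 37C, the treated HCT116 wells were first read for the FRET ratio. They were then lysed with CellTiter-Glo, and ATP luminescence was recorded after 30 min at room temperature.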
# [5] = biological target: Cellular tumor antigen p53 (Homo sapiens) (UniProt P04637); test: TOX21_p53_BLA_p5_ratio: Tox21 HCT-116 p53 Agonism Beta-lactamase Assay, Ratio, Phase 5 (AID 2283599)
# How it was run: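 HCT-116 p53-bla cells (4000/well) plated 5 h, dosed with compound (217-fold DMSO dilution) for 16 h at 37 C; CCF4-AM substrate 2 h at room temperature. Activity is the 460/530 nm emission ratio (405 nm excitation), fitted in gain-of-signal direction versus DMSO.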
# [6] = TOX21_p53_BLA_p5_viability: Viability Assessment in the Tox21 HCT-116 p53 Agonism Beta-lactamase Assay, Phase 5 (AID 2283600)
# How it was run: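 After the 460/530 nm beta-lactamase measurement, the wells received an ATP-detection luciferase reagent; signal was read 30 min later at RT. Compound treatment lasted 16 h on cells pre-incubated 5 h post-seeding.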
# [7] = biological target: Cellular tumor antigen p53 (Homo sapiens) (UniProt P04637); test: TOX21_p53_BLA_p4_ratio: Tox21 HCT-116 p53 Agonism Beta-lactamase Assay, Ratio, Phase 4 (AID 2283601)
# How it was run: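 HCT-116 p53 beta-lactamase reporter cells (4000/well) preincubated 5 h, then compound (217-fold dilution of DMSO stock) for 16 h at 37C. CCF4-AM substrate added 2 h at room temperature; 460/530 nm emission ratio fitted upward versus DMSO.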
# [8] = TOX21_p53_BLA_p3_viability: Viability Assessment in the Tox21 HCT-116 p53 Agonism Beta-lactamase Assay, Phase 3 (AID 2283593);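 further: cells exposed to compound for 16 h before reading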
# How it was run: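 HCT116 cells, 4000/well, dosed 5 h after plating by pin transfer (217-fold dilution from DMSO stock) and incubated 16 h at 37C, 5% CO2. Viability read as ATP luminescence with CellTiter-Glo after 30 min at room temperature.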
# [9] = biological target: THRA (gene 7067) (UniProt P10827); test: TOX21_TRA_COA_Antagonist_Followup_ratio: Tox21 Thyroid Hormone Receptor alpha Antagonism through Coactivator Recruitment Follow-Up Assay, Ratio (AID 2283953)
# How it was run: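 520:495 nm emission ratio (excitation 340 nm) reports fluorescein-SRC-2 peptide recruitment to GST-TRα LBD by TR-FRET with Tb anti-GST antibody. Values were normalized to DMSO (0%) and T3 control wells (100%); loss of signal indicated antagonism.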
# [10] = biological target: THRB (gene 7068) (UniProt P10828); test: TOX21_TRB_COA_Antagonist_Followup_ratio: Tox21 Thyroid Hormone Receptor beta Antagonism through Coactivator Recruitment Follow-Up Assay, Ratio (AID 2283967)
# How it was run: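 Cell-free TR-FRET: GST-TRb LBD (5.0 nM) with fluorescein-SRC-2 peptide (200 nM) and Tb anti-GST antibody (2 nM), 0.10% BSA. 520:495 nm emission ratio normalized to DMSO (0%) and T3 (100%).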
# [11] = biological target: Retinoic acid receptor RXR-alpha (Homo sapiens) (UniProt P19793); test: TOX21_TR_RXR_BLA_Antagonist_Followup_ratio: Tox21 Thyroid Hormone Receptor beta Retinoid X Receptor alpha (RXRa) Antagonism Beta-lactamase (BLA) Follow-Up Assay, Ratio (AID 2283972)
# How it was run: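 After 5 h attachment at 37C, HEK293T RXRa-bla cells (2,500/well, 2% charcoal-stripped FBS, no phenol red) received compounds at 11 concentrations in triplicate for 16 h. Beta-lactamase read as 460:530 nm ratio after 2 h RT substrate loading.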
# [12] = TOX21_TR_RXR_BLA_Antagonist_Followup_viability: Viability Assessment in the Tox21 Thyroid Hormone Receptor beta Retinoid X Receptor alpha (RXRa) Antagonism Beta-lactamase (BLA) Follow-Up Assay (AID 2283979)
# How it was run: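 RXRa-bla HEK293T cells (2,500/well, phenol red-free DMEM, 2% charcoal-stripped FBS) were attached 5 h, then exposed to compounds at 11 concentrations in triplicate for 16 h at 37C. Viability measured by CellTiter-Glo ATP luminescence, bidirectional fitting versus DMSO.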
# [13] = biological target: Thyroid hormone receptor alpha (Rattus norvegicus) + Thyroid hormone receptor beta (Rattus norvegicus) (UniProt P18113+P63059); test: TOX21_TR_LUC_GH3_Antagonist_Followup: Tox21 GH3 Thyroid Hormone Receptor Antagonism Luciferase Follow-Up Assay (AID 2283942)
# How it was run: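 Antagonist mode: GH3 cells seeded 1,500/well, compounds at 15 concentrations (92 uM to 5nM final) plus T3 at 1.0 nM final, 24 h at 37C. Luciferase read with ONE-Glo after 30 min at room temperature.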
# Sequence of Cellular tumor antigen p53 (Homo sapiens) (P04637 whole entry, looked up): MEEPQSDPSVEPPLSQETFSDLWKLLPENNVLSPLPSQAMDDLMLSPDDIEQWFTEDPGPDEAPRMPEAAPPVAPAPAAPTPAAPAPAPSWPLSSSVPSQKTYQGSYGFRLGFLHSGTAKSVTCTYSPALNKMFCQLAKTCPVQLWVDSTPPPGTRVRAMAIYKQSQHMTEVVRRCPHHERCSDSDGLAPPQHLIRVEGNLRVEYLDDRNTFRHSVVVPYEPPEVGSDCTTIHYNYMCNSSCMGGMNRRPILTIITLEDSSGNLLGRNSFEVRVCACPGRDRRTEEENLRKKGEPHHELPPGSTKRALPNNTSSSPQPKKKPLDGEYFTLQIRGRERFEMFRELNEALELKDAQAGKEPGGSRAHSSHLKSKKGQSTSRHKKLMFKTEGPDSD
# Sequence of Retinoic acid receptor RXR-alpha (Homo sapiens) (P19793 whole entry, looked up): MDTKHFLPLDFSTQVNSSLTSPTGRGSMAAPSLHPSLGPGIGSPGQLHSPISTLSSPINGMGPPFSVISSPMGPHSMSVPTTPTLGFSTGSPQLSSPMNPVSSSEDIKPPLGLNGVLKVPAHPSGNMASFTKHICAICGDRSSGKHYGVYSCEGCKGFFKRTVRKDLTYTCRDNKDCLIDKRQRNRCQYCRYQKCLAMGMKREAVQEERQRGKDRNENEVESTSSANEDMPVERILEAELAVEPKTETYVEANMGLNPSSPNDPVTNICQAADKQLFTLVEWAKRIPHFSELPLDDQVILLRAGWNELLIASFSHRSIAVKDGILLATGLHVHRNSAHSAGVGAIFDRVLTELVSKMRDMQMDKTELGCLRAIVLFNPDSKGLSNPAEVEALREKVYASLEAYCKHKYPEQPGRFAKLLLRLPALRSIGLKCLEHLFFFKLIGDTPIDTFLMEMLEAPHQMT
# Sequence of THRB (gene 7068) (P10828 whole entry, looked up, the tested form may be a part): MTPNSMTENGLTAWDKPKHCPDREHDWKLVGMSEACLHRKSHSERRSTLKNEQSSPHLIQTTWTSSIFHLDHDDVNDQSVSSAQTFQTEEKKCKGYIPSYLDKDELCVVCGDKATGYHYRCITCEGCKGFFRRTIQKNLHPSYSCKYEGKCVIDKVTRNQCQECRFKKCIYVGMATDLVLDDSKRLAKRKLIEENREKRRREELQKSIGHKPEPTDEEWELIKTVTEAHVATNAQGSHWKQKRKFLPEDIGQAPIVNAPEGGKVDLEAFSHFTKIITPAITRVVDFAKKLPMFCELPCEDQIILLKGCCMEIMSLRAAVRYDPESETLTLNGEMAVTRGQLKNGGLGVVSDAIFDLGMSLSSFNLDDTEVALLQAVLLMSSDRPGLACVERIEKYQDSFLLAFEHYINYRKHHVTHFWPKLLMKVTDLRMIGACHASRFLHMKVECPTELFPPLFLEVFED
# Sequence of THRA (gene 7067) (P10827 whole entry, looked up, the tested form may be a part): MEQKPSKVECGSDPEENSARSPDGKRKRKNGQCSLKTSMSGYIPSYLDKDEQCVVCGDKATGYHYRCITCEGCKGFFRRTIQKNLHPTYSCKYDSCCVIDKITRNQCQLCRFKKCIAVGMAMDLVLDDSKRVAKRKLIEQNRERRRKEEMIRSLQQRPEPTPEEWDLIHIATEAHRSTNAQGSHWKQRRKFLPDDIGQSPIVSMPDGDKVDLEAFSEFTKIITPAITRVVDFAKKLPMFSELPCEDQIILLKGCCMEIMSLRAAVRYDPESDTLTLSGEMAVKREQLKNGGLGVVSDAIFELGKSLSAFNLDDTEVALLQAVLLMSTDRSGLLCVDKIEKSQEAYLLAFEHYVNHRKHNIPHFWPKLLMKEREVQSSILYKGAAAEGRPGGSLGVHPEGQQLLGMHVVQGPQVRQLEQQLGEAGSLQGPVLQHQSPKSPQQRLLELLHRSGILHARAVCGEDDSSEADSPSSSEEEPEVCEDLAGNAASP
smiles,measurement,setting,value
N=C(N)[Se],outcome,[1],inactive
same,outcome,[2],inactive
same,outcome,[3],inactive
same,outcome,[4],inactive
same,outcome,[5],inactive
same,outcome,[6],inactive
same,outcome,[7],inactive
Nc1ccncc1,outcome,[1],inactive
same,outcome,[2],inactive
same,outcome,[3],inactive
same,outcome,[4],inactive
same,outcome,[5],inactive
same,outcome,[6],inactive
same,outcome,[7],inactive
CCC(C)Cl (stereo not drawn),outcome,[1],inactive
same,outcome,[2],inactive
same,outcome,[3],inactive
same,outcome,[4],inactive
same,outcome,[5],inactive
same,outcome,[6],inactive
CCOc1ccc2c3c1O[C@H]1[C@@H](O)C=C[C@H]4[C@@H](C2)N(C)CC[C@@]341,outcome,[1],inactive
same,outcome,[2],inactive
same,outcome,[3],inactive
same,outcome,[4],inactive
NCc1cccnc1,outcome,[1],inactive
same,outcome,[2],inactive
same,outcome,[8],inactive
same,outcome,[5],inactive
same,outcome,[6],inactive
same,outcome,[7],inactive
CCC1(c2ccccc2)CCC(=O)NC1=O (stereo not drawn),outcome,[1],inactive
same,outcome,[2],inactive
same,outcome,[8],inactive
same,outcome,[5],inactive
same,outcome,[6],inactive
O=c1oc2ccccc2c(O)c1Cc1c(O)c2ccccc2oc1=O,AC50,[1],8.02 µM (active)
same,AC50,[2],6.79 µM (active)
same,AC50,[3],1.07 µM (active)
same,AC50,[4],3.3 µM (active)
same,AC50,[5],3.93 µM (active)
same,outcome,[6],inactive
same,AC50,[7],3.95 µM (active)
same,outcome,[9],inactive
same,outcome,[10],inactive
same,outcome,[11],inactive
same,outcome,[12],inactive
C=CC(=O)OC(C)(C)C,outcome,[1],inactive
same,outcome,[2],inactive
same,outcome,[3],inactive
same,outcome,[4],inactive
same,outcome,[5],inactive
same,outcome,[6],inactive
CCC(COC(=O)c1cc(OC)c(OC)c(OC)c1)(c1ccccc1)N(C)C (stereo not drawn),outcome,[1],inactive
same,outcome,[2],inactive
same,outcome,[8],inactive
same,outcome,[6],inactive
same,outcome,[7],inactive
same,outcome,[13],inactive
same,outcome,[9],inactive
same,outcome,[10],inactive
same,outcome,[11],inactive
same,outcome,[12],inactive
CCN(CC)CCOC(=O)C(O)(c1ccccc1)c1ccccc1,outcome,[1],inactive
same,outcome,[2],inactive
same,outcome,[8],inactive
same,outcome,[5],inactive
same,outcome,[6],inactive
O=C(O)c1cc(Cl)ccc1Cl,outcome,[1],inactive
same,outcome,[2],inactive
same,outcome,[3],inactive
same,outcome,[4],inactive
same,outcome,[5],inactive
same,outcome,[6],inactive
CCOC(=O)NC(C)(C)Cc1ccc(Cl)cc1,outcome,[1],inactive
same,outcome,[2],inactive
same,outcome,[3],inactive
same,outcome,[4],inactive
same,outcome,[5],inactive
same,outcome,[6],inactive
same,outcome,[7],inactive
C=CC=O,outcome,[1],inactive
same,outcome,[2],inactive
same,outcome,[3],inactive
same,outcome,[4],inactive
same,outcome,[5],inactive
same,outcome,[6],inactive
O=C(O)C(Cl)Br (stereo not drawn),outcome,[1],inactive
same,outcome,[2],inactive
same,outcome,[3],inactive
same,outcome,[4],inactive
same,outcome,[5],inactive
same,outcome,[6],inactive
same,outcome,[7],inactive
O=C(Cl)OCc1ccccc1,outcome,[1],inactive
same,outcome,[2],inactive
same,outcome,[8],inactive
same,outcome,[5],inactive
same,outcome,[6],inactive
same,outcome,[7],inactive
Cn1c(N)nc2c3cccnc3ccc21,outcome,[1],inactive
same,outcome,[2],inactive
same,outcome,[3],inactive
same,outcome,[4],inactive
same,outcome,[5],inactive
Nc1nc(N)c(N)c(N)n1,outcome,[1],inactive
same,outcome,[2],inactive
same,outcome,[3],inactive
same,outcome,[4],inactive
O=C1CN=C(c2ccccc2)c2cc(Cl)ccc2N1,outcome,[1],inactive
same,outcome,[2],inactive
same,outcome,[3],inactive
same,outcome,[4],inactive
O=C(CCl)c1ccc(Oc2ccc(C(=O)CCl)cc2)cc1,outcome,[1],inactive
same,AC50,[2],43.4 µM (active)
same,outcome,[3],inactive
same,outcome,[4],inactive
same,outcome,[5],inactive
same,AC50,[7],41.9 µM (active)
O=C(Cl)CCl,outcome,[1],inactive
same,outcome,[2],inactive
same,outcome,[3],inactive
same,outcome,[4],inactive
same,outcome,[5],inactive
same,outcome,[6],inactive
same,outcome,[7],inactive
C=CCOCC1CO1 (stereo not drawn),outcome,[1],inactive
same,outcome,[2],inactive
same,outcome,[3],inactive
same,outcome,[4],inactive
same,outcome,[5],inactive
same,outcome,[6],inactive
Cc1ccc2c(c1)C1CN(C)CCC1N2 (stereo not drawn),outcome,[1],inactive
same,outcome,[2],inactive
same,outcome,[8],inactive
same,outcome,[5],inactive
same,outcome,[7],inactive
O=P(O)(O)C(Cl)(Cl)P(=O)(O)O,outcome,[1],inactive
same,outcome,[2],inactive
same,outcome,[3],inactive
same,outcome,[4],inactive
same,outcome,[5],inactive
same,outcome,[6],inactive
same,outcome,[7],inactive
CCC(=O)O[C@]1(c2ccccc2)CCN(C)C[C@H]1C,outcome,[1],inactive
same,outcome,[2],inactive
same,outcome,[3],inactive
same,outcome,[4],inactive
same,outcome,[5],inactive
same,outcome,[6],inactive
same,outcome,[7],inactive
CN1CCc2cc(Cl)c(O)cc2[C@H]2c3ccccc3CC[C@@H]21,outcome,[1],inactive
same,outcome,[2],inactive
same,outcome,[3],inactive
same,outcome,[4],inactive
same,outcome,[5],inactive
same,outcome,[6],inactive
C=CCSSCC=C,outcome,[1],inactive
same,outcome,[2],inactive
same,AC50,[3],57.5 µM (active)
same,outcome,[4],inactive
same,outcome,[6],inactive
C[C@]12CCC(=O)C[C@@H]1CC[C@@H]1[C@@H]2CC[C@@]2(C)[C@H]1CC[C@]2(C)O,outcome,[1],inactive
same,outcome,[2],inactive
same,outcome,[3],inactive
same,outcome,[4],inactive
same,outcome,[6],inactive
same,outcome,[7],inactive
C#C[C@]1(O)C=C[C@H]2[C@@H]3CCC4=CC(=O)CC[C@@H]4[C@H]3CC[C@@]21CC,outcome,[1],inactive
same,outcome,[2],inactive
same,outcome,[3],inactive
same,outcome,[4],inactive
same,outcome,[5],inactive
same,outcome,[7],inactive
COP(=S)(OC)Oc1ccc([N+](=O)[O-])cc1Cl,outcome,[1],inactive
same,outcome,[2],inactive
same,outcome,[3],inactive
same,outcome,[6],inactive
same,outcome,[7],inactive

# Reference: PubChem BioAssay (EPA / NIEHS)
